Data taken from the antibiotic and cytotoxicity screens of Wong et al. (2023).
Out of some 39,000 compounds screened, about 3,300 (8.5%) were called active. Shown is part of a subset that was picked to be rich in actives.

system: HepG2; assay: cytotoxicity call (relative viability < 0.9); conditions: 10 µM

Q: Which cytotoxicity call does the source give for `Cn1nnnc1SCC(=O)NC(C)(C)C` here?
A: inactive

Q: Which cytotoxicity call does the source give for `C[C@@H]1CN([C@H](C)CO)C(=O)c2cc(NS(=O)(=O)c3ccc(F)cc3)ccc2O[C@@H](C)CCCCO[C@H]1CN(C)C(=O)Nc1ccccc1` here?
A: active

Q: `O=S(=O)(NCCCCN(C/C=C/c1ccc(F)cc1)C/C=C/c1ccc(F)cc1)c1cccc2cnccc12` was tested. Which cytotoxicity call did it give?
A: active

Q: Which cytotoxicity call does the source give for `C[C@@H]1CN([C@@H](C)CO)C(=O)c2cc(NC(=O)Cc3ccccc3)ccc2O[C@H]1CN(C)Cc1ccc(C(=O)Nc2ccccc2N)cc1` here?
A: inactive

Q: Which cytotoxicity call does the source give for `C=C[C@](C)(O)CCC[C@H](C)CCC[C@H](C)CCCC(C)C` here?
A: inactive

Q: `C[C@@H]1CN(S(=O)(=O)N2CCN(C(=O)c3[nH]nc4ccccc34)CC2)C[C@H](C)O1` was tested. Which cytotoxicity call did it give?
A: inactive

Q: Which cytotoxicity call does the source give for `CCCCCCCCCc1ccc(OCCOCCOCCOCCOCCOCCOCCOCCOCCO)cc1` here?
A: active

Q: `COc1ccc(S(=O)(=O)Nc2ccc3c(c2)C(=O)N([C@H](C)CO)C[C@H](C)[C@@H](CN(C)CC2CCCCC2)OCCCC[C@H](C)O3)cc1` was tested. Which cytotoxicity call did it give?
A: inactive

Q: Which cytotoxicity call does the source give for `C[C@@H]1CCCCO[C@@H](CN(C)Cc2ccc3c(c2)OCO3)[C@H](C)CN([C@@H](C)CO)C(=O)c2cc(NC(=O)Nc3ccc(F)cc3)ccc2O1` here?
A: inactive

Q: How did the cytotoxicity call turn out when `C[C@H](NC(=O)N(C)C[C@H]1OCc2ccccc2-c2ccccc2C(=O)N([C@H](C)CO)C[C@@H]1C)c1ccccc1` was run?
A: inactive

Q: How did the cytotoxicity call turn out when `COc1ccc(CN(C)C[C@H]2OCCCC[C@@H](C)Oc3ccc(NC(=O)Nc4c(C)noc4C)cc3C(=O)N([C@H](C)CO)C[C@@H]2C)cc1` was run?
A: inactive

Q: Which cytotoxicity call does the source give for `COc1ccc(S(=O)(=O)Nc2ccc3c(c2)C(=O)N([C@H](C)CO)C[C@H](C)[C@H](CN(C)Cc2ccc(C(F)(F)F)cc2)OCCCC[C@H](C)O3)cc1` here?
A: inactive

Q: `Cc1ccc(S(=O)(=O)n2cc([C@@H]3CC(=O)N(C(=O)OCc4ccccc4)[C@@H]3C(=O)Nc3cccc4cccnc34)c3ccccc32)cc1` was tested. Which cytotoxicity call did it give?
A: inactive

Q: How did the cytotoxicity call turn out when `Cc1noc(C)c1S(=O)(=O)N(C)C[C@H]1Oc2ccc(NC(=O)Nc3ccc4c(c3)OCO4)cc2C(=O)N([C@@H](C)CO)C[C@H]1C` was run?
A: inactive

Q: With `C[C@H](CO)N1C[C@H](C)[C@H](CN(C)Cc2ccc(-c3ccccc3)cc2)Oc2ccc(NS(=O)(=O)c3ccc(F)cc3)cc2CC1=O` as the molecule, how does the cytotoxicity call read?
A: active

Q: With `CC(C)NC(=O)N(C)C[C@@H]1OCCCC[C@@H](C)Oc2ccc(NC(=O)Nc3ccccc3)cc2C(=O)N([C@@H](C)CO)C[C@@H]1C` as the molecule, how does the cytotoxicity call read?
A: inactive

Q: How did the cytotoxicity call turn out when `COc1ccc2c3c([nH]c2c1)[C@H](CO)N(C[C@]13CCN(CC1)Cc1ccccc1OC)C(=O)Nc1ccc(cc1)F` was run?
A: inactive

Q: `CO[C@@H](CN(C)C(=O)c1ccc2c(c1)OCO2)[C@H](C)CN([C@@H](C)CO)S(=O)(=O)c1ccc(F)cc1` was tested. Which cytotoxicity call did it give?
A: inactive

Q: With `C=CCOC(=O)[C@@H]1[C@H]2C(=O)O[C@H](c3ccccc3)[C@H](c3ccccc3)N2[C@H](c2ccc(OCCOC(=O)[C@H]3C[C@H]4C(=O)NCC(=O)N4[C@H]3c3cccc(OCCO)c3)cc2)[C@@]12C(=O)Nc1ccc(I)cc12` as the molecule, how does the cytotoxicity call read?
A: inactive

Q: How did the cytotoxicity call turn out when `Cn1cc(-c2cc3c(N4CCN(c5ncc([C@@](C)(N)c6ccc(F)cc6)cn5)CC4)ncnn3c2)cn1` was run?
A: active

Q: With `C[C@@H]1CN([C@@H](C)CO)C(=O)Cc2cc(NC(=O)Nc3cccc4ccccc34)ccc2O[C@H]1CN(C)Cc1ccc(Cl)c(Cl)c1` as the molecule, how does the cytotoxicity call read?
A: inactive

Q: `CN1C(=O)c2cc(NC(=O)Cc3cccs3)ccc2OC[C@H]2O[C@H](CC(=O)NCc3ccc(-c4ccccc4)cc3)CC[C@@H]21` was tested. Which cytotoxicity call did it give?
A: inactive

Q: `CO[C@H]1CN(C)C(=O)c2ccc(NC(=O)Nc3ccccc3F)cc2OC[C@H](C)N(Cc2ccccc2C(=O)O)C[C@@H]1C` was tested. Which cytotoxicity call did it give?
A: inactive

Q: `COc1ccc2c3c([nH]c2c1)[C@H](CO)N(CC1CCCCC1)C[C@]13CN(C1)C(=O)Nc1cccc(c1)F` was tested. Which cytotoxicity call did it give?
A: inactive

Q: For `COc1ccc(S(=O)(=O)Nc2ccc3c(c2)CC(=O)N([C@@H](C)CO)C[C@@H](C)[C@H](CN(C)Cc2ccc(Oc4ccccc4)cc2)O3)cc1`, which cytotoxicity call is on record?
A: inactive

Q: For `C[C@H]1CCCCO[C@@H](CN(C)Cc2ccc(C(F)(F)F)cc2)[C@@H](C)CN([C@@H](C)CO)C(=O)c2cc(NC(=O)Nc3ccc(C(F)(F)F)cc3)ccc2O1`, which cytotoxicity call is on record?
A: active

Q: How did the cytotoxicity call turn out when `COc1c(OCCCN2CCOCC2)ccc2c1N=C(NC(=O)c1cnc(N)nc1)N1CCN=C21` was run?
A: inactive

Q: `COc1ccc(NC(=O)Nc2cccc3c2O[C@H](CN(C)Cc2ccc(C(=O)Nc4ccccc4N)cc2)[C@H](C)CN([C@@H](C)CO)C3=O)cc1` was tested. Which cytotoxicity call did it give?
A: inactive

Q: For `C[C@H]1CC/C=C\[C@H]2O[C@@]34C=CCN(Cn5nnc6ccccc65)C(=O)[C@H]3N(CCCO)C(=O)[C@@H]4[C@@H]2C(=O)O1`, which cytotoxicity call is on record?
A: inactive

Q: Which cytotoxicity call does the source give for `COc1ccc(S(=O)(=O)N(C)C[C@H]2OCCCC[C@@H](C)Oc3ccc(NC(=O)NC4CCCCC4)cc3C(=O)N([C@@H](C)CO)C[C@@H]2C)cc1` here?
A: active

Q: With `N[C@H]1CC[C@@H](NC(=O)[C@H]2CCc3ccccc32)CC1` as the molecule, how does the cytotoxicity call read?
A: inactive

Q: Which cytotoxicity call does the source give for `C[C@H]1CN([C@@H](C)CO)C(=O)c2cc(NC(=O)Cc3cn(C)c4ccccc34)ccc2O[C@@H]1CN(C)C(=O)Nc1cccc2ccccc12` here?
A: inactive

Q: For `COc1cccc(NC(=O)C[C@H]2CC[C@H]3[C@@H](COc4ccc(NC(=O)C5CCOCC5)cc4C(=O)N3C)O2)c1`, which cytotoxicity call is on record?
A: inactive

Q: With `C[C@@H]1CCCCO[C@H](CN(C)Cc2ccc(Cl)c(Cl)c2)[C@@H](C)CN([C@@H](C)CO)C(=O)c2cc(NC(=O)NC3CCCCC3)ccc2O1` as the molecule, how does the cytotoxicity call read?
A: inactive

Q: With `C[C@H](CO)N1C[C@H](C)[C@H](CN(C)C(=O)Nc2cccc3ccccc23)OCCCC[C@H](C)Oc2ccc(NS(=O)(=O)c3cn(C)cn3)cc2C1=O` as the molecule, how does the cytotoxicity call read?
A: inactive

Q: With `Cc1cccc(C)c1OCC(C)N.Cl` (stereo not drawn) as the molecule, how does the cytotoxicity call read?
A: active

Q: Which cytotoxicity call does the source give for `CC(C)NC(=O)Nc1ccc2c(c1)CC(=O)N([C@H](C)CO)C[C@H](C)[C@@H](CN(C)Cc1ccc(Oc3ccccc3)cc1)O2` here?
A: inactive

Q: `COc1cccc(C#Cc2cnc3c(c2)C(=O)N([C@H](C)CO)C[C@H](C)[C@@H](CN(C)C(=O)C2CCC2)O3)c1` was tested. Which cytotoxicity call did it give?
A: inactive

Q: How did the cytotoxicity call turn out when `C[C@@H]1CN([C@@H](C)CO)C(=O)c2cccc(NS(=O)(=O)c3cn(C)cn3)c2O[C@H]1CN(C)C(=O)Nc1ccc(F)cc1` was run?
A: inactive

Q: `C[N+](C)(C)CCCCNC(=O)[C@H]1C[C@H]2C(=O)N[C@@H](Cc3ccccc3)C(=O)N2[C@H]1c1cccc(OCCO)c1` was tested. Which cytotoxicity call did it give?
A: inactive

Q: For `C[C@@H]1CN([C@H](C)CO)C(=O)c2cccc(NC(=O)Nc3ccc(F)cc3)c2O[C@H]1CN(C)C(=O)Nc1ccc(C(F)(F)F)cc1`, which cytotoxicity call is on record?
A: inactive

Q: How did the cytotoxicity call turn out when `C[C@H](CO)N1C[C@H](C)[C@H](CN(C)C(=O)N[C@H](C)c2ccccc2)OCc2ccccc2-c2c(n(C)c3ccccc23)C1=O` was run?
A: inactive

Q: How did the cytotoxicity call turn out when `O=C(C[C@H]1CC[C@@H]2[C@H](COC[C@@H](O)CN2C(=O)Nc2ccc(Cl)cc2)O1)NC1Cc2ccccc2C1` was run?
A: inactive

Q: Which cytotoxicity call does the source give for `COc1ccc2c3c([nH]c2c1)[C@@H](CO)N(C[C@]13CCN(CC1)Cc1ccc(cc1)F)C(=O)Nc1ccc(cc1)F` here?
A: active

Q: For `C[C@@H]1CN([C@H](C)CO)C(=O)c2cccc(NS(=O)(=O)c3cn(C)cn3)c2O[C@@H]1CN(C)C(=O)Nc1ccc2c(c1)OCO2`, which cytotoxicity call is on record?
A: inactive

Q: Which cytotoxicity call does the source give for `C[C@@H]1CN([C@H](C)CO)C(=O)c2cc(NS(=O)(=O)c3cccs3)ccc2O[C@@H](C)CCCCO[C@@H]1CN(C)C(=O)NC1CCCCC1` here?
A: active

Q: For `Cc1noc(C)c1S(=O)(=O)N(C)C[C@H]1OCCCC[C@@H](C)Oc2ccc(NC(=O)Nc3ccc(C(F)(F)F)cc3)cc2C(=O)N([C@@H](C)CO)C[C@@H]1C`, which cytotoxicity call is on record?
A: inactive

Q: With `COc1ccc(COCC23Oc4ccccc4[C@H]([C@H]2CO)n2c(c4ccccc4c(-c4ccccc4)c2=O)N3C)cc1` as the molecule, how does the cytotoxicity call read?
A: active

Q: `Cc1ccc2nc(Nc3ccccc3)nc(-c3ccccc3)c2c1` was tested. Which cytotoxicity call did it give?
A: inactive

Q: How did the cytotoxicity call turn out when `CN[C@@H](C)C(=O)N[C@H]1CN(C(=O)CC(C)C)CC[C@H]2CC[C@@H](C(=O)NC(c3ccccc3)c3ccccc3)N2C1=O` was run?
A: active

Q: Which cytotoxicity call does the source give for `O=C(C[C@H]1C[C@H]2c3cc(NC(=O)c4ccc5c(c4)OCO5)ccc3O[C@H]2[C@@H](CO)O1)NCc1cccnc1` here?
A: inactive

Q: Which cytotoxicity call does the source give for `C[C@H]1[C@H](NC(=O)/C(=N\OC(C)(C)C(=O)O)c2csc(N)n2)C(=O)N1S(=O)(=O)O` here?
A: inactive

Q: With `COc1ccc(CN(C)C[C@@H]2Oc3ccc(NC(=O)Nc4ccc(C(F)(F)F)cc4)cc3CC(=O)N([C@@H](C)CO)C[C@@H]2C)cc1` as the molecule, how does the cytotoxicity call read?
A: inactive

Q: How did the cytotoxicity call turn out when `Cc1noc(C)c1NC(=O)N[C@H]1C=C[C@H](CC(=O)N2CCN(C)CC2)O[C@@H]1CO` was run?
A: inactive

Q: How did the cytotoxicity call turn out when `C[C@@H]1CN([C@@H](C)CO)C(=O)c2cc(NC(=O)Nc3ccc(C(F)(F)F)cc3)ccc2O[C@@H](C)CCCCO[C@@H]1CN(C)C(=O)Nc1cccc2ccccc12` was run?
A: inactive

Q: `Cc1noc(C)c1S(=O)(=O)N(C)C[C@H]1OCCCC[C@@H](C)Oc2ccc(NC(=O)Nc3ccc(C(F)(F)F)cc3)cc2C(=O)N([C@@H](C)CO)C[C@H]1C` was tested. Which cytotoxicity call did it give?
A: inactive

Q: Which cytotoxicity call does the source give for `C[C@H]1CN([C@@H](C)CO)C(=O)c2cc(C3=CCCC3)cnc2O[C@@H]1CN(C)S(=O)(=O)c1cn(C)cn1` here?
A: inactive

Q: `Cc1ccc(S(=O)(=O)Nc2ccc3c(c2)CC(=O)N([C@H](C)CO)C[C@@H](C)[C@H](CN(C)Cc2ccc(-c4ccccc4)cc2)O3)cc1` was tested. Which cytotoxicity call did it give?
A: active

Q: How did the cytotoxicity call turn out when `COc1ccc(NC(=O)Nc2ccc3c(c2)C(=O)N([C@H](C)CO)C[C@H](C)[C@H](CN(C)S(=O)(=O)c2ccc(Cl)cc2)OCCCC[C@H](C)O3)cc1` was run?
A: inactive

Q: With `C[C@@H]1CN([C@@H](C)CO)C(=O)c2cc(NS(=O)(=O)c3ccc(F)cc3)ccc2O[C@H]1CN(C)Cc1ccc(Oc2ccccc2)cc1` as the molecule, how does the cytotoxicity call read?
A: inactive

Q: With `C[C@H](CO)N1C[C@H](C)[C@@H](CN(C)C(=O)C2CCOCC2)Oc2ncc(C#CCc3ccccc3)cc2C1=O` as the molecule, how does the cytotoxicity call read?
A: inactive

Q: `Cc1ccc(NC(=O)N(C)C[C@@H]2OCCCC[C@H](C)Oc3ccc(NC(=O)C4CCCCC4)cc3C(=O)N([C@H](C)CO)C[C@@H]2C)cc1` was tested. Which cytotoxicity call did it give?
A: inactive

Q: With `COc1ccc(CN(C)C[C@H]2Oc3ccc(NC(=O)CCCCCC(=O)Nc4ccccc4N)cc3C(=O)N([C@H](C)CO)C[C@H]2C)cc1` as the molecule, how does the cytotoxicity call read?
A: inactive

Q: `C[C@@H]1CN([C@H](C)CO)C(=O)c2cc(NC(=O)Nc3cccc4ccccc34)ccc2O[C@@H]1CN(C)S(=O)(=O)c1ccc(Cl)cc1` was tested. Which cytotoxicity call did it give?
A: inactive

Q: For `CC1OC(OC2C(Oc3cc(O)c4c(=O)cc(-c5ccc(O)cc5)oc4c3)OC(CO)C(O)C2O)C(O)C(O)C1O` (stereo not drawn), which cytotoxicity call is on record?
A: inactive

Q: Which cytotoxicity call does the source give for `C[C@@H]1CCCCO[C@@H](CN(C)Cc2ccc(Cl)c(Cl)c2)[C@H](C)CN([C@@H](C)CO)C(=O)c2cc(NS(=O)(=O)c3cccs3)ccc2O1` here?
A: inactive
